{
  "source": "PubChem BioAssay AID1159580",
  "about": "(chemical genetic matrix, 2015)",
  "assay": "chemical genetic growth profiling, strain panel (AID 1159580);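 also: tested at 20 µM; growth read once vehicle control cultures reached saturation at 30 °C; 1 = growth at the plate median or of vehicle wells; lower values mean less growth of the strain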",
  "settings": "growth OD",
  "note": "Hit rate of the full screen: of about 5,500 compounds, about 2,000 (36%) were called active. Not shown: some 18% with an inconclusive outcome. The list shows a part of the results. Values without a mark were called inactive. Rule as the data show it: active = normalized growth mostly below about 0.91 (no sharp cut-off); inconclusive = no clear call, values can overlap the other calls; inactive = mostly above about 0.92.",
  "data": [
    {"smiles": "COc1ccc2c(c1)OC[C@@H](Cc1ccc(OC)c(OC)c1)[C@H]2O", "values": [
      {"measurement": "normalized growth", "setting": "S. cerevisiae deletion strains, locus YJR066W, strain TOR1, active compounds read low", "result": 0.913},
      {"measurement": "normalized growth", "setting": "S. cerevisiae deletion strains, locus YKL009W, strain mrt4, active compounds read low", "result": 0.954},
      {"measurement": "normalized growth", "setting": "S. cerevisiae deletion strains, locus YKL068W, active compounds read low", "result": 0.973},
      {"measurement": "normalized growth", "setting": "S. cerevisiae deletion strains, locus YKL085W, strain MDH1 (second series), active compounds read low", "result": 0.976},
      {"measurement": "normalized growth", "setting": "S. cerevisiae deletion strains, locus YKL085W, strain MDH1, active compounds read low", "result": 0.976},
      {"measurement": "normalized growth", "setting": "S. cerevisiae deletion strains, locus YKL160W, strain elf1, active compounds read low", "result": 1.01},
      {"measurement": "normalized growth", "setting": "S. cerevisiae deletion strains, locus YKL190W, strain CNB1, active compounds read low", "result": 0.997},
      {"measurement": "normalized growth", "setting": "S. cerevisiae deletion strains, locus YKR001C, strain vps1, active compounds read low", "result": "0.84 (active)"},
      {"measurement": "normalized growth", "setting": "S. cerevisiae deletion strains, locus YKR026C, strain gcn3, active compounds read low", "result": 1},
      {"measurement": "normalized growth", "setting": "S. cerevisiae deletion strains, locus YKR091W, strain srl3, active compounds read low", "result": 1},
      {"measurement": "normalized growth", "setting": "S. cerevisiae deletion strains, locus YLL001W, strain dnm1, active compounds read low", "result": 0.979},
      {"measurement": "normalized growth", "setting": "S. cerevisiae deletion strains, locus YLL026W, active compounds read low", "result": 0.996},
      {"measurement": "normalized growth", "setting": "S. cerevisiae deletion strains, locus YLL041C, strain sdh2, active compounds read low", "result": 1},
      {"measurement": "normalized growth", "setting": "S. cerevisiae deletion strains, locus YLR027C, strain aat2, active compounds read low", "result": 1.01},
      {"measurement": "normalized growth", "setting": "S. cerevisiae deletion strains, locus YLR039C, strain RIC1, active compounds read low", "result": "0.675 (active)"},
      {"measurement": "normalized growth", "setting": "S. cerevisiae deletion strains, locus YLR058C, strain SHM2, active compounds read low", "result": 1},
      {"measurement": "normalized growth", "setting": "S. cerevisiae deletion strains, locus YLR102C, strain apc9, active compounds read low", "result": 0.981},
      {"measurement": "normalized growth", "setting": "S. cerevisiae deletion strains, locus YLR113W, strain HOG1, active compounds read low", "result": 0.871},
      {"measurement": "normalized growth", "setting": "S. cerevisiae deletion strains, locus YLR221C, strain rsa3, active compounds read low", "result": 1.01},
      {"measurement": "normalized growth", "setting": "S. cerevisiae deletion strains, locus YLR258W, strain gsy2, active compounds read low", "result": 0.994},
      {"measurement": "normalized growth", "setting": "S. cerevisiae deletion strains, locus YLR262C, strain YPT6 (second series), active compounds read low", "result": "0.755 (active)"},
      {"measurement": "normalized growth", "setting": "S. cerevisiae deletion strains, locus YLR262C, strain YPT6, active compounds read low", "result": 0.641},
      {"measurement": "normalized growth", "setting": "S. cerevisiae deletion strains, locus YLR268W, strain sec22, active compounds read low", "result": 0.997},
      {"measurement": "normalized growth", "setting": "S. cerevisiae deletion strains, locus YLR320W, strain mms22, active compounds read low", "result": 1.01},
      {"measurement": "normalized growth", "setting": "S. cerevisiae deletion strains, locus YLR330W, strain CHS5, active compounds read low", "result": 0.984},
      {"measurement": "normalized growth", "setting": "S. cerevisiae deletion strains, locus YLR342W, strain FKS1 (second series), active compounds read low", "result": 1.02},
      {"measurement": "normalized growth", "setting": "S. cerevisiae deletion strains, locus YLR342W, strain FKS1, active compounds read low", "result": 1},
      {"measurement": "normalized growth", "setting": "S. cerevisiae deletion strains, locus YLR357W, strain rsc2, active compounds read low", "result": 1.01},
      {"measurement": "normalized growth", "setting": "S. cerevisiae deletion strains, locus YLR370C, strain arc18, active compounds read low", "result": 1},
      {"measurement": "normalized growth", "setting": "S. cerevisiae deletion strains, locus YLR371W, strain rom2, active compounds read low", "result": 0.96},
      {"measurement": "normalized growth", "setting": "S. cerevisiae deletion strains, locus YLR384C, strain iki3, active compounds read low", "result": 1.01},
      {"measurement": "normalized growth", "setting": "S. cerevisiae deletion strains, locus YLR418C, strain cdc73, active compounds read low", "result": 1.04},
      {"measurement": "normalized growth", "setting": "S. cerevisiae deletion strains, locus YML016C, strain PPZ1, active compounds read low", "result": 1},
      {"measurement": "normalized growth", "setting": "S. cerevisiae deletion strains, locus YML032C, strain rad52, active compounds read low", "result": 0.975},
      {"measurement": "normalized growth", "setting": "S. cerevisiae deletion strains, locus YML120C, strain ndi1, active compounds read low", "result": 1},
      {"measurement": "normalized growth", "setting": "S. cerevisiae deletion strains, locus YML124C, strain tub3, active compounds read low", "result": 0.976},
      {"measurement": "normalized growth", "setting": "S. cerevisiae deletion strains, locus YMR058W, strain fet3, active compounds read low", "result": 1.02},
      {"measurement": "normalized growth", "setting": "S. cerevisiae deletion strains, locus YMR078C, strain ctf18, active compounds read low", "result": 0.977},
      {"measurement": "normalized growth", "setting": "S. cerevisiae deletion strains, locus YMR125W, strain sto1, active compounds read low", "result": 1.01},
      {"measurement": "normalized growth", "setting": "S. cerevisiae deletion strains, locus YMR129W, active compounds read low", "result": 1.01},
      {"measurement": "normalized growth", "setting": "S. cerevisiae deletion strains, locus YMR205C, strain PFK2, active compounds read low", "result": 0.966},
      {"measurement": "normalized growth", "setting": "S. cerevisiae deletion strains, locus YMR223W, strain ubp8, active compounds read low", "result": 0.976},
      {"measurement": "normalized growth", "setting": "S. cerevisiae deletion strains, locus YMR231W, strain pep5, active compounds read low", "result": 0.981},
      {"measurement": "normalized growth", "setting": "S. cerevisiae deletion strains, locus YMR307W, strain GAS1, active compounds read low", "result": 1.11},
      {"measurement": "normalized growth", "setting": "S. cerevisiae deletion strains, locus YNL067W, strain RPL9B, active compounds read low", "result": 1.02},
      {"measurement": "normalized growth", "setting": "S. cerevisiae deletion strains, locus YNL071W, strain lat1, active compounds read low", "result": 1},
      {"measurement": "normalized growth", "setting": "S. cerevisiae deletion strains, locus YNL153C, strain GIM3, active compounds read low", "result": 1.03},
      {"measurement": "normalized growth", "setting": "S. cerevisiae deletion strains, locus YNL183C, strain NPR1, active compounds read low", "result": 0.867},
      {"measurement": "normalized growth", "setting": "S. cerevisiae deletion strains, locus YNL209W, strain ssb2, active compounds read low", "result": 1.02},
      {"measurement": "normalized growth", "setting": "S. cerevisiae deletion strains, locus YNL233W, strain BNI4, active compounds read low", "result": 1.02},
      {"measurement": "normalized growth", "setting": "S. cerevisiae deletion strains, locus YNL248C, strain rpa49, active compounds read low", "result": 1.01},
      {"measurement": "normalized growth", "setting": "S. cerevisiae deletion strains, locus YNL250W, strain rad50, active compounds read low", "result": 0.962},
      {"measurement": "normalized growth", "setting": "S. cerevisiae deletion strains, locus YNL271C, strain bni1, active compounds read low", "result": 0.977},
      {"measurement": "normalized growth", "setting": "S. cerevisiae deletion strains, locus YNL298W, strain CLA4, active compounds read low", "result": 0.991},
      {"measurement": "normalized growth", "setting": "S. cerevisiae deletion strains, locus YNL307C, strain MCK1, active compounds read low", "result": 0.971},
      {"measurement": "normalized growth", "setting": "S. cerevisiae deletion strains, locus YNL322C, strain KRE1 (second series), active compounds read low", "result": 0.973},
      {"measurement": "normalized growth", "setting": "S. cerevisiae deletion strains, locus YNR049C, strain mso1, active compounds read low", "result": 1.01},
      {"measurement": "normalized growth", "setting": "S. cerevisiae deletion strains, locus YNR052C, strain pop2, active compounds read low", "result": 0.978},
      {"measurement": "normalized growth", "setting": "S. cerevisiae deletion strains, locus YOL012C, strain htz1", "result": 1.24},
      {"measurement": "normalized growth", "setting": "S. cerevisiae deletion strains, locus YOL147C, strain pex11, active compounds read low", "result": 0.983},
      {"measurement": "normalized growth", "setting": "S. cerevisiae deletion strains, locus YOR001W, strain rrp6, active compounds read low", "result": 1.03},
      {"measurement": "normalized growth", "setting": "S. cerevisiae deletion strains, locus YOR061W, strain CKA2, active compounds read low", "result": 0.999},
      {"measurement": "normalized growth", "setting": "S. cerevisiae deletion strains, locus YOR069W, strain VPS5, active compounds read low", "result": 0.995},
      {"measurement": "normalized growth", "setting": "S. cerevisiae deletion strains, locus YOR070C, strain gyp1, active compounds read low", "result": 1},
      {"measurement": "normalized growth", "setting": "S. cerevisiae deletion strains, locus YOR080W, strain dia2, active compounds read low", "result": 1.01},
      {"measurement": "normalized growth", "setting": "S. cerevisiae deletion strains, locus YOR083W, strain WHI5, active compounds read low", "result": 0.997},
      {"measurement": "normalized growth", "setting": "S. cerevisiae deletion strains, locus YOR106W, strain vam3, active compounds read low", "result": 0.99},
      {"measurement": "normalized growth", "setting": "S. cerevisiae deletion strains, locus YOR136W, strain idh2, active compounds read low", "result": 0.986},
      {"measurement": "normalized growth", "setting": "S. cerevisiae deletion strains, locus YOR144C, strain elg1, active compounds read low", "result": 0.995},
      {"measurement": "normalized growth", "setting": "S. cerevisiae deletion strains, locus YOR184W, strain ser1, active compounds read low", "result": 0.964},
      {"measurement": "normalized growth", "setting": "S. cerevisiae deletion strains, locus YOR231W, strain MKK1, active compounds read low", "result": 0.93},
      {"measurement": "normalized growth", "setting": "S. cerevisiae deletion strains, locus YOR265W, strain rbl2, active compounds read low", "result": 1.01},
      {"measurement": "normalized growth", "setting": "S. cerevisiae deletion strains, locus YOR270C, strain vph1, active compounds read low", "result": 1.01},
      {"measurement": "normalized growth", "setting": "S. cerevisiae deletion strains, locus YOR290C, strain snf2, active compounds read low", "result": 0.987},
      {"measurement": "normalized growth", "setting": "S. cerevisiae deletion strains, locus YOR316C, strain cot1, active compounds read low", "result": 0.969},
      {"measurement": "normalized growth", "setting": "S. cerevisiae deletion strains, locus YPL051W, strain arl3, active compounds read low", "result": 0.997},
      {"measurement": "normalized growth", "setting": "S. cerevisiae deletion strains, locus YPL078C, strain atp4, active compounds read low", "result": 1.02},
      {"measurement": "normalized growth", "setting": "S. cerevisiae deletion strains, locus YPL106C, strain sse1, active compounds read low", "result": 1.03},
      {"measurement": "normalized growth", "setting": "S. cerevisiae deletion strains, locus YPL240C, strain hsp82, active compounds read low", "result": 1.01},
      {"measurement": "normalized growth", "setting": "S. cerevisiae deletion strains, locus YPL241C, strain CIN2, active compounds read low", "result": 1},
      {"measurement": "normalized growth", "setting": "S. cerevisiae deletion strains, locus YPL256C, strain CLN2, active compounds read low", "result": 0.907},
      {"measurement": "normalized growth", "setting": "S. cerevisiae deletion strains, locus YPR119W, strain clb2, active compounds read low", "result": 0.974},
      {"measurement": "normalized growth", "setting": "S. cerevisiae deletion strains, locus YPR141C, strain kar3, active compounds read low", "result": 0.979},
      {"measurement": "normalized growth", "setting": "S. cerevisiae deletion strains, locus YPR163C, strain tif3, active compounds read low", "result": 0.974},
      {"measurement": "normalized growth", "setting": "S. cerevisiae deletion strains, locus YPR167C, strain met16, active compounds read low", "result": 0.959},
      {"measurement": "normalized growth", "setting": "S. cerevisiae deletion strains, strain wtn01, active compounds read low", "result": 0.97},
      {"measurement": "normalized growth", "setting": "S. cerevisiae strains, strain wild type, active compounds read low", "result": 0.995}
    ]}
  ]
}
